From PubChem
ALOX12 inh – Primary qHTS assay for inhibitors of human arachidonate 12S-lipoxygenase (ALOX12): Round 2 | purified 12hLO, xylenol orange hydroperoxide absorbance | AID 1671190, 2021 | Polyunsaturated fatty acid lipoxygenase ALOX12 (Homo sapiens), P18054 | 1.1% of 580,000 active | Potency, µM (top dose mostly 108 µM), inactives show top-dose activity change, negative = inhibition, hits mostly inhibitors; also: potency is read from the fitted curve at half-maximal effect; % is scaled to controls: 0 for no effect and ±100 for the full control effect
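Hydroperoxide product was detected by ferrous iron/xylenol orange as the 573 to 405 nm absorbance ratio. Arachidonic acid at 40 uM (final) was turned over for 30 min at room temperature by 150 nM human 12hLO, pH 7.0 Hepes buffer, after 15 min compound preincubation.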
TSG101-PTAP inh – qHTS Assay for Iinhibitors of HIV-1 Budding by Blocking the Interaction of PTAP/TSG101; Potency, µM (highest dose often 115 µM), for the others: top-dose activity change, negative = inhibition, usual class: inhibitors; 340,000 tested, under 10 active; Tumor susceptibility gene 101 protein (Homo sapiens), Q99816; AID 493005, 2010; Fluorescence polarization, FITC-PTAP peptide / Tsg101 binding; active = well fitted inhibition curve with a large enough effect in the main read-out, with a control signal flat, not every such curve was filed as active; inconclusive = small, poorly fitted or top-dose-only effect, or effect the other way, or a change in a side signal; inactive = no such curve, though single readings can be large or run the other way; also: potency is read from the fitted curve at half-maximal effect; % of control where 0% means no effect
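Fluorescence polarization binding of Tsg101 binding domain (10 uM final) to FITC-labeled PTAP peptide (50 nM final) in HEPES pH 7.5 buffer with NaCl, Tween 20, EDTA, TCEP. Compounds added before peptide; binding 20 min at RT.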
Vif-APOBEC3F blk – qHTS for Inhibitors of Vif-A3F Interactions: qHTS; HeLa A3F-eYFP + Vif (tagged APOBEC3F with the HIV-1 protein that degrades it), YFP fluorescence increase; Potency, µM (top dose mostly 46.1 µM), without a hit: at the top dose activity, negative = active; 0.2% of 390,000 active; AID 602313, 2012; also: potency is read from the fitted curve at half-maximal effect; % of control where 0% means no effect; nearly all actives have a fitted effect of over 65% in size
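HeLa cells stably expressing A3F-eYFP plus Vif, plated and incubated overnight at 37 deg C, then exposed to compounds overnight at 37 deg C. Blocked degradation read as raised yellow fluorescence (Ex 488/Em 500-530).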
Vif-APOBEC3G blk – qHTS for Inhibitors of Vif-A3G Interactions: qHTS; DNA dC->dU-editing enzyme APOBEC-3G (Homo sapiens), Q9HC16; HeLa A3G-eYFP + Vif (tagged APOBEC3G with the HIV-1 protein that degrades it), YFP fluorescence, overnight; Potency, µM (titrated, usually from 46.1 µM), without a hit: top-dose activity, negative = active, usual class: inhibitors; 0.076% of 410,000 active; AID 602310, 2012; also: potency is read from the fitted curve at half-maximal effect; % is scaled to controls: 0 for no effect and ±100 for the full control effect; nearly all actives have a fitted effect of over 60% in size
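Read-out is eYFP fluorescence (Ex 488/Em 500-530) from Vif-expressing HeLa A3G-eYFP cells; more signal means A3G escaped Vif-mediated degradation. Cells plated overnight, compound pinned in, incubated overnight at 37 deg C.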
ASM inhibitor – Inhibitors of Secretory Acid Sphingomyelinase (S-ASM): qHTS; 0.006% of 340,000 active; Potency, µM (titrated, usually from 57.5 µM), for inactives: top-dose activity change, negative = inhibition, usual class: inhibitors; Sphingomyelin phosphodiesterase (Homo sapiens), P17405; placental ASM, HMU-PC fluorogenic substrate, 60 min; also: potency is read from the fitted curve at half-maximal effect
Target sequence (P17405 47-631 limits assumed): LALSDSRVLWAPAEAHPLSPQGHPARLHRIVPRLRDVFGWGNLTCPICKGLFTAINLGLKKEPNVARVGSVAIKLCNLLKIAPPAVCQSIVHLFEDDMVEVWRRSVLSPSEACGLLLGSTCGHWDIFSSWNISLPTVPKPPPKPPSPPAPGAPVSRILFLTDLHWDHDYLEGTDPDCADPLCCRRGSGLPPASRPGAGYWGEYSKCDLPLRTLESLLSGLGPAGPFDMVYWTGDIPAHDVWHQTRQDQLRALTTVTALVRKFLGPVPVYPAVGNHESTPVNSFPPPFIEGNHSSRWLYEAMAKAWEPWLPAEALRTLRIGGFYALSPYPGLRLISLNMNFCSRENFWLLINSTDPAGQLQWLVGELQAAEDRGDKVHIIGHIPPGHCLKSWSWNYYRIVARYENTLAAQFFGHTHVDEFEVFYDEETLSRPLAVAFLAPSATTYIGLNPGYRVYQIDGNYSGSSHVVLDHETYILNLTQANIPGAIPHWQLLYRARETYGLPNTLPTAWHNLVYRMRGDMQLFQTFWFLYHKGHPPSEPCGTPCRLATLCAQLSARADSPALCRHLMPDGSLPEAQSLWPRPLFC
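HMU-PC0 cleavage (9 uM final) by human placental ASM, 60 min at 37 °C following 10 min compound exposure at RT; stopped at pH 10, fluorescence Ex 386/Em 447 nm.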
pAkt inh – HTS Assay for Inhibitors of Akt Phophorylation: Primary Screen; 0.32% of 360,000 active; activity change, % for hits at 50 µM; Neuro2A IGF-stimulated pAkt S473 HTRF, 20 min; active compounds read low; in the data active = activity change below about -80%; inconclusive = mostly about -51% to -80%; also: % is scaled to controls: 0 for no effect and ±100 for the full control effect
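Neuro2A cells in DMEM with 0.5% FBS, overnight at 37 deg C, given compound at single 50 µM final, then IGF (6 nM final) for 20 min at 37 deg C. Lysed; phospho-Akt Ser473 by HTRF after 24 h, 665/615 ratio.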
Active calls of the source: *; i = inactive; ? = inconclusive; . = not tested or not shown; [ ] = remark or other dose. A selection: hits, their analogues and other compounds. The true share with any hit is near 1.4%. Unless noted, calls follow the shape of the dose curve; as a rule, active = well fitted curve in the direction sought with a large enough effect; inconclusive = small, poorly fitted or top-dose-only effect, or another doubt; inactive = no such curve, though single readings can be large; an effect the other way counts as inactive or inconclusive.

SMILES	ALOX12 inh	TSG101-PTAP inh	Vif-APOBEC3F blk	Vif-APOBEC3G blk	ASM inhibitor	pAkt inh
O=C(/C=C1\C(=O)Nc2ccccc21)/C=C1\C(=O)Nc2ccccc21	8.9µM*	-3%	-14%	-11%	-16%	i
COCCN1Cc2nc(-c3cccc(OC(F)(F)F)c3)ccc2OCC1=O	25%[176 µM]	.	.	.	.	.
O=C(O)CCNc1c(-c2ccc(F)cc2)nc2cnccn12	35µM*	.	.	.	.	.
COc1ccc(CNc2ncc(-c3ccccc3)n2C)c(OC)c1OC	2µM*	-2%	-21%	9%	3%	i
COc1cccc(CN2CCN(Cc3[nH]c4ccccc4c3C)CC2CCO)c1 (stereo unspecified)	-28%	-2%	7%	-7%	0%	i
COc1ccc(/C=C/c2ccc3ccccc3n2)cc1OC	28µM*	.	.	-4%	.	.
O=C(/C=C/c1ccc(-c2ccc(Cl)cc2Cl)o1)c1ccc(Br)cc1	8.9µM*	.	.	.	.	.
CCN(CC)C(=O)CN(C)C(=O)CCc1ccccc1	11%	.	.	.	.	.
COc1cc(C(=O)N(C)Cc2ccccc2)ccc1OCc1ccccc1	-1%	.	.	.	.	.
CCNc1nc2ccccc2nc1C(C#N)S(=O)(=O)c1ccc(C)c(C)c1 (stereo unspecified)	14µM*	.	.	.	.	.
COc1cc(/C=C2\CC/C(=C\c3cc(OC)c(OC)c(OC)c3)C2=O)cc(OC)c1OC	-7%	-2%	-27%	-5%	-13%	i
COc1nccnc1NS(=O)(=O)c1ccc(NC(=S)NC(=O)c2cccc(F)c2)cc1	?	-2%	-7%	0%	0%	i
Oc1c(Br)cc(Br)cc1C=Nc1ccc(F)c(Cl)c1	4.5µM*	.	.	.	.	.
CCN(CC)CC(C)OC(=O)c1cccc(F)c1 (stereo unspecified)	-17%	.	.	.	.	.
CC(=O)NC1(C)CCN(Cc2ccc(-c3cccc(F)c3)cc2)C1 (stereo unspecified)	50µM*	.	.	.	.	.
Cc1ccc(C)c(C(=O)c2ccccc2C(=O)N(C)Cc2cccs2)c1	9%	.	.	.	.	.
Cc1ccc(NC(=S)NCCC2=CCCCC2)cc1	?	2%	-10%	1%	-2%	i
O=C(Nc1nc(-c2ccccc2)cs1)C1CC(=O)N(c2ccccc2F)C1 (stereo unspecified)	-4%	.	.	.	.	.
CC(=O)Nc1ccc(S(=O)(=O)c2ccc(N)cc2)cc1	-7%	-4%	-6%	0%	0%	i
COc1ccc2c(c1)C1NC(=S)NC(C)(O2)C1C(=O)Nc1ccc(Cl)cc1 (stereo unspecified)	40µM*	1%	-9%	-4%	.	i
Cc1ccc(C)c(OCC(=O)Nc2ccc(-c3nc4ccccc4o3)cc2)c1	5%	.	.	.	.	.
Cc1cc(C)n(Cc2ccc(C(=O)Nc3cccc(Br)c3)o2)n1	?	-2%	5%	-2%	-9%	i
O=C(N[C@@H]1C[C@H](Cn2cc(-c3cccnc3)nn2)[C@@H](O)[C@H]1O)C1CCCC1	80%	.	.	.	.	.
O=C(OCc1noc(-c2ccco2)n1)c1cncc(Br)c1	7%	.	.	.	.	.
CC(=O)C1=C(O)C(=CC=Cc2ccccc2)OC1=O	16µM*	.	-21%	1%	.	i
SMILES	ALOX12 inh	TSG101-PTAP inh	Vif-APOBEC3F blk	Vif-APOBEC3G blk	ASM inhibitor	pAkt inh
CCc1ccc(C2c3c(-c4ccccc4)n[nH]c3C(=O)N2c2ccc(C(=O)O)cc2)cc1 (stereo unspecified)	40µM*	.	-10%	2%	.	.
S=C(NCc1ccccc1)N/N=C/c1c2ccccc2c(Cl)c2ccccc12	18µM*	.	.	.	.	.
COC(=O)c1c2c(c3ccccc3c1-c1ccccc1)OC(c1ccc(OC)cc1)(c1ccc(OC)cc1)C=C2	-9%	.	.	.	.	.
O=C(Nc1cccc(-c2ccc(N3CCCC3)nn2)c1)Nc1cc(F)ccc1F	-13%	.	.	.	.	.
CSC(=S)N/N=C(\C)c1ccc(Br)cc1	45µM*	0%	?	0%	-11%	i
CC(=O)c1cc(NC(=O)c2ccc(C)cc2)c(=O)oc1/C=C/N(C)C	?	?	13µM*	13µM*	-21%	i
S=C(NCCSc1ccc(Cl)cc1)Nc1ccc(Nc2ccccc2)cc1	35µM*	.	.	.	.	.
CC(NC(=O)CCc1ccco1)C1CCCO1 (stereo unspecified)	-29%	.	.	.	.	.
C/C(=N\Nc1cccc([N+](=O)[O-])c1)c1ccccc1O	?	0%	?	1%	-11%	i
CCCN1CCC2(CCN(C(=O)c3ccc(OC)cc3)CC2)Oc2ccccc21	23%	.	.	.	.	.
Cc1cccc(OCCn2c(C)nc3cc(C)c(C)cc32)c1	49%	.	.	.	.	.
COc1ccc(Br)cc1COC(=O)c1ccc(OC)c(OC)c1OC	12%	.	.	.	.	.
COc1ccc(CCNC(=O)c2ccc3c(c2)CCC(=O)N3)cc1OC	-21%	.	.	.	.	.
COc1ccc(C(O)c2nc(-c3cccs3)cs2)cc1 (stereo unspecified)	?	.	.	1%	.	i
Cc1c(P(=O)(c2ccccc2)c2ccccc2)c2ccccc2n1C	20µM*	.	.	-3%	.	.
O=C(NC(=S)NCc1ccccc1)c1ccc2c(c1)OCO2	16µM*	-3%	-7%	-3%	-3%	i
CCCCSc1nnc(-c2ccc(C)cc2)n1C	6%	-4%	.	-4%	1%	-113%*
CCOC(=O)N1CCN(c2nc(=S)n(-c3ccccc3)c(C)c2C(C)=O)CC1	32µM*	-1%	-3%	0%	6%	i
CCN(CC)CCCN(C/C=C/c1ccccc1)C/C=C/c1ccccc1	0.71µM*	.	.	.	.	.
Cc1cc(Cl)ccc1NS(=O)(=O)c1cc2[nH]c(=O)c(=O)[nH]c2cc1C	?	.	4%	0%	.	.
Cc1c(C#N)c(O)[nH]c(=O)c1N=Nc1ccc(Cl)c(C(=O)O)c1	?	-3%	2%	0%	1%	i
COc1cc(CCN(C(C)=O)C2C(=O)Nc3ccccc3N=C2c2ccc3c(c2)OCO3)cc(OC)c1 (stereo unspecified)	2µM*	.	.	-5%	.	i
